# Assay results published in PubChem BioAssay.
# Calls of active or inactive are those of the source.
# How the values were obtained:
# [1] = test system: Plasmodium falciparum Sir2 (PF13_0152, Sir2A); assay: Plasmodium falciparum Sir2A binding compounds – biochemical, small-molecule microarray, 635 nm fluorescence, primary screen (AID 1098); conditions: fluorescence 635 nm, higher = more signal;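 also: score merges spot fluorescence intensity with its signal-to-noise ratio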
# [2] = probe aDKK1 binding to arrayed compounds – biochemical, biotinylated probe, 635/667 nm fluorescence, primary screen (AID 1099); conditions: small-molecule microarray, higher = more signal;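 also: score merges 667nm spot fluorescence with signal to noise across triplicate slides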
# [3] = probe aCHRDL2 binding to arrayed compounds – biochemical, biotinylated probe, 635/667 nm fluorescence, primary screen (AID 1100); conditions: small-molecule microarray, higher = more signal
# [4] = change in splice reporter luminescence, either direction, cell-based, HEK293, spliceosome inhibition project, primary screen (AID 1101); conditions: HEK293 splicing luciferase reporter, 24 h, higher = more signal, called active from +8 up or from −8 down;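 also: HEK293 cells carrying a splicing-competent luciferase reporter gene; test concentration not given here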
# [5] = molecular target: Fibroblast growth factor 10 (Homo sapiens) (UniProt O15520); assay: compounds binding fibroblast growth factor 10 – biochemical, small-molecule microarray, 635 nm fluorescence, primary screen (AID 1102); conditions: FGF10 binding, fluorescence 635 nm, higher = more signal
# [6] = test system: glycogen synthase kinase-3 (GSK3A per assay name; protocol says GSK3B); assay: compounds binding glycogen synthase kinase-3 – biochemical, small-molecule microarray, 635 nm fluorescence, GSK3A, primary screen (AID 1103); conditions: fluorescence 635 nm, higher = more signal; also: the record names both GSK3A and GSK3B
# [7] = molecular target: Epidermal growth factor receptor (Homo sapiens) (UniProt P00533); assay: compounds binding epidermal growth factor receptor – biochemical, small-molecule microarray, 635 nm fluorescence, primary screen (AID 1104); conditions: EGFR binding, higher = more signal;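 also: score merges 667 nm emission intensity with spot signal to noise over triplicate slides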
# [8] = molecular target: Follistatin-related protein 3 (Homo sapiens) (UniProt O95633); assay: compounds binding follistatin-related protein 3 – biochemical, small-molecule microarray, 635 nm fluorescence, primary screen (AID 1105); conditions: FSTL3 binding, higher = more signal;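 also: score merges emission near 667 nm and signal to noise per printed spot across three slides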
# [9] = molecular target: Dickkopf-related protein 1 (Homo sapiens) (UniProt O94907); assay: small molecules binding DKK1 protein – biochemical, small-molecule microarray, 635 nm fluorescence scan, primary screen (AID 1106); conditions: higher = more signal;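 also: score merges emission near 667 nm with signal to noise over three replicate slides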
# [10] = test system: Inhibin beta A chain (activin A); assay: small molecules binding activin A – biochemical, small-molecule microarray, 635 nm fluorescence scan, primary screen (AID 1107); conditions: INHBA, higher = more signal;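 also: mouse activin A protein probed at 4.33 µg/mL on printed slides; score merges bound-protein fluorescence near 667 nm with spot signal-to-noise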
# [11] = test system: Human papillomavirus type 1a protein E7 (residues 44-93); assay: small molecules binding HPV E7 44-93 – biochemical, small-molecule microarray, residues 44-93, 635 nm fluorescence, primary screen (AID 1108); conditions: fluorescence 635 nm, higher = more signal;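 also: E7 fragment applied at 1 µg/mL in TBST for 1 h at 4 C; score combines spot fluorescence with its signal to noise ratio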
# [12] = hepatitis C replication reporter changes, two-sided – Huh7 cells, luciferase reporter, HCV replication inhibitor project, primary screen (AID 1109); conditions: Huh7 HCV replicon luciferase reporter, 48 h; higher = more signal;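 also: huh7 hepatoma cells harbouring a luciferase neomycin HCV replicon reporter; luciferase luminescence as measure of HCV replicon replication; test concentration not given here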
# [13] = molecular target: Left-right determination factor 2 (Homo sapiens) (UniProt O00292); assay: small molecules binding LEFTY2 protein – biochemical, small-molecule microarray, 635 nm fluorescence scan, primary screen (AID 1110); conditions: higher = more signal
# [14] = molecular target: Calmodulin-1 (Homo sapiens) (UniProt P0DP23); assay: small molecules binding calmodulin-1 with EGTA – biochemical, small-molecule microarray, Cy5-labelled CALM1, profiling panel (AID 1111); conditions: Cy5-CALM1 binding fluorescence, higher = more signal;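 also: labelled calmodulin applied in Tris saline Tween buffer holding calcium plus EGTA and DTT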
# [15] = molecular target: Calmodulin-1 (Homo sapiens) (UniProt P0DP23); assay: small molecules binding Ca-loaded calmodulin-1 – biochemical, small-molecule microarray, Cy5-labelled CALM1, plus calcium, artefact control for SMM control-protein annotation, profiling panel (AID 1112); conditions: Cy5-CALM1 binding fluorescence, higher = more signal;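 also: score merges spot fluorescence with signal to noise from triplicate slides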
# [16] = probe aWnt5a binding to arrayed compounds – biochemical, biotinylated probe, 635/667 nm fluorescence, primary screen (AID 1113); conditions: small-molecule microarray, higher = more signal;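 also: score merges 667 nm fluorescence intensity with signal-to-noise per printed feature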
# [17] = probe aShh binding to arrayed compounds – biochemical, biotinylated probe, 635/667 nm fluorescence, primary screen (AID 1114); conditions: small-molecule microarray, higher = more signal;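 also: probe is biotin-labelled aShh protein from a stem cell growth factor screen; measures binding of labelled protein to compounds printed on the slide; score merges feature fluorescence at 667 nm with signal-to-noise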
# [18] = probe aNog binding to arrayed compounds – biochemical, biotinylated probe, 635/667 nm fluorescence, primary screen (AID 1115); conditions: small-molecule microarray, higher = more signal;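 also: probe is biotinylated aNog protein used at 0.15 µg/mL for 1 h at 4 C; z-score combines 667 nm fluorescence of each spot with its signal to noise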
# [19] = molecular target: Torsin-1A-interacting protein 1 (Homo sapiens) (UniProt Q5JTV8); assay: compound microarray binding of lysate hLAP1 – cell lysate, small-molecule microarray, COS7 lysate, 635/667 nm fluorescence, primary screen (AID 1116); conditions: 635 nm fluorescence, higher = more signal
# [20] = molecular target: Alpha-bungarotoxin (Bungarus multicinctus) (UniProt P60615); assay: compounds binding labelled alpha-BTX control protein – biochemical, small-molecule microarray, Alexa647 label, 635/667 nm fluorescence, artefact control for SMM control protein annotation, profiling panel (AID 1117); conditions: alpha-BTX-A647 binding fluorescence, higher = more signal
# Sequence of Alpha-bungarotoxin (Bungarus multicinctus) (P60615 whole entry, looked up): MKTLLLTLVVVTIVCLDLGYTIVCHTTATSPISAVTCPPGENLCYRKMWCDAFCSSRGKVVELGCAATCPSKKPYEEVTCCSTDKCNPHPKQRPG
# Sequence of Epidermal growth factor receptor (Homo sapiens) (P00533 whole entry, looked up): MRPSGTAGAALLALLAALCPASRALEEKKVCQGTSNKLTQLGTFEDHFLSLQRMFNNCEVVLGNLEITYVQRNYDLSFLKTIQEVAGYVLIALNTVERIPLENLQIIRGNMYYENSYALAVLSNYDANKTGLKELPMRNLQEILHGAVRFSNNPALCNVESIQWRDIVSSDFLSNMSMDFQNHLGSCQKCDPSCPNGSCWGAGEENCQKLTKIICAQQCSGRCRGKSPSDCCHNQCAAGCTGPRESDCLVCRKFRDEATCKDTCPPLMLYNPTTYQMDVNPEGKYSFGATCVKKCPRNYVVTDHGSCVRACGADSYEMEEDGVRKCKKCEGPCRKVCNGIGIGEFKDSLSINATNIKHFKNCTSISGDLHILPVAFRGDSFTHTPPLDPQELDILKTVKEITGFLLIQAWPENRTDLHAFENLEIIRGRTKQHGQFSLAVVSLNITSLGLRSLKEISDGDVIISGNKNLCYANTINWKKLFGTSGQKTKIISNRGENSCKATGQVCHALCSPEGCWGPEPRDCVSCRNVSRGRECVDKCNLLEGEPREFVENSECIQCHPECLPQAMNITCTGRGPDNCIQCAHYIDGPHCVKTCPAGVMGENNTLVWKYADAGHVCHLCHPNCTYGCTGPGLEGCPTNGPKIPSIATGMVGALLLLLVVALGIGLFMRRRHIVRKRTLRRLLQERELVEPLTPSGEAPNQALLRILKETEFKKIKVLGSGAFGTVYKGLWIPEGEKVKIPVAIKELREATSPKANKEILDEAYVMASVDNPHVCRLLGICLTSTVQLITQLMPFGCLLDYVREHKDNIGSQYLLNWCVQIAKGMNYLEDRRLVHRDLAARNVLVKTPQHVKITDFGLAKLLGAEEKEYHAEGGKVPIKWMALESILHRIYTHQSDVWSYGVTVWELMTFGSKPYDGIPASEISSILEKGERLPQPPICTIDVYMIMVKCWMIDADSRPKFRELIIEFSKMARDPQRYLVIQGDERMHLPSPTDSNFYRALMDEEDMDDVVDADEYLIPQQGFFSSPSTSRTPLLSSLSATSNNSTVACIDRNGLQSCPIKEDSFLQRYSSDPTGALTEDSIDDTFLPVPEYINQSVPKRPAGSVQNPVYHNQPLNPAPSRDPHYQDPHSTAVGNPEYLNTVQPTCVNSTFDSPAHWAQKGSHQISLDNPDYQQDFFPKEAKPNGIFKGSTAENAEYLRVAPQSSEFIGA
# Sequence of Left-right determination factor 2 (Homo sapiens) (O00292 whole entry, looked up): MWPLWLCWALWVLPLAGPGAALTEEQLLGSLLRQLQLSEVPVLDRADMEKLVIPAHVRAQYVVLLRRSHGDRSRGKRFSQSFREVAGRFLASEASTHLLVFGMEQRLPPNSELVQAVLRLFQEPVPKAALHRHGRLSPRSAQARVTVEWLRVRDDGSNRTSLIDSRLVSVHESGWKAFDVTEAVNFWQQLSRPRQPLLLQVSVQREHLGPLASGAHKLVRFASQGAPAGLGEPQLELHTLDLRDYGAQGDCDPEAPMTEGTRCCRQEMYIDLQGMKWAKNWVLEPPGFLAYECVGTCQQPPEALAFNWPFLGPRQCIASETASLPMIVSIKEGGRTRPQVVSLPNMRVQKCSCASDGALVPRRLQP
# Sequence of Follistatin-related protein 3 (Homo sapiens) (O95633 whole entry, looked up): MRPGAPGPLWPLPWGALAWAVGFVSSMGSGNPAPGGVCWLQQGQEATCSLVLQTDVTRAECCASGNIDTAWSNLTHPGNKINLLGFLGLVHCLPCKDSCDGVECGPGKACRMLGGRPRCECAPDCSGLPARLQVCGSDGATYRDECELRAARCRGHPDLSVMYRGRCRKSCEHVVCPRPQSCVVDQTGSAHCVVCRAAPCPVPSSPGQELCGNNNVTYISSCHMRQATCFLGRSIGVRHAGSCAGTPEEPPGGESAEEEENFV
# Sequence of Torsin-1A-interacting protein 1 (Homo sapiens) (Q5JTV8 whole entry, looked up): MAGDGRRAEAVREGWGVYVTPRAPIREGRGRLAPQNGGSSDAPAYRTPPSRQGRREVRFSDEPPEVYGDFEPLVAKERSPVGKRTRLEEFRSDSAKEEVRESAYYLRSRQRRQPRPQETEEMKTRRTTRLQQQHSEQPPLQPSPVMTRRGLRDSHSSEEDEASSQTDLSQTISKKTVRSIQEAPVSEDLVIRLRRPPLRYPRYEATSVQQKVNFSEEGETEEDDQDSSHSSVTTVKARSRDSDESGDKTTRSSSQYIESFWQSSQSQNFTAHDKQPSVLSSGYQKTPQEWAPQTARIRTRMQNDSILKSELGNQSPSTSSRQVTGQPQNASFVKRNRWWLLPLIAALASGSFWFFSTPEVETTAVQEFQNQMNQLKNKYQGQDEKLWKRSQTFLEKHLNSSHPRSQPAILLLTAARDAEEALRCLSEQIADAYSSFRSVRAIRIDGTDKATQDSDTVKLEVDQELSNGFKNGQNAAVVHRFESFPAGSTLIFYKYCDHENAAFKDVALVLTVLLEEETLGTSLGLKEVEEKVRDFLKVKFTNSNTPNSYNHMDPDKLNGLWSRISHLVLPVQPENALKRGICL
# Sequence of Dickkopf-related protein 1 (Homo sapiens) (O94907 whole entry, looked up): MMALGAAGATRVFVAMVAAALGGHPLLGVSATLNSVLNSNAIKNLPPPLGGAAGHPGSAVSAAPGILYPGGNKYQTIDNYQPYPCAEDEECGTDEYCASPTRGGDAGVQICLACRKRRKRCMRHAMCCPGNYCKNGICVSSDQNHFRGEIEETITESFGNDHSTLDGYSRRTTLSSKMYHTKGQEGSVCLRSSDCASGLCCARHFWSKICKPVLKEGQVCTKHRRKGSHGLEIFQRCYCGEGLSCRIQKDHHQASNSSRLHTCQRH
# Sequence of Fibroblast growth factor 10 (Homo sapiens) (O15520 whole entry, looked up): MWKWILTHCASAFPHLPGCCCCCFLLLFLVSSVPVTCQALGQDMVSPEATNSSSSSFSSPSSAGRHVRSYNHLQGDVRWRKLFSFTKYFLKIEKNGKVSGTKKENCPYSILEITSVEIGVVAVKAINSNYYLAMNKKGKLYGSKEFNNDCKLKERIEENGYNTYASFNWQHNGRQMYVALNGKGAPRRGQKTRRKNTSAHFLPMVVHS
SMILES,composite z-score [1],composite z-score [2],composite z-score [3],z-score [4],composite z-score [5],composite z-score [6],composite z-score [7],composite z-score [8],composite z-score [9],composite z-score [10],composite z-score [11],z-score [12],composite z-score [13],composite z-score [14],composite z-score [15],composite z-score [16],composite z-score [17],composite z-score [18],composite z-score [19],composite z-score [20]
CC1=C2[C@@H](CCc3ccccc3)OB(O)C[C@@H]2n2c(=O)n(-c3ccccc3)c(=O)n2C1,0.897,-0.0992,-0.339,0.72 (inactive),0.355,0.255,0.249,0.894,0.565,0.421,0.352,-1.23,0.664,0.177,-0.878,-0.096,0.133,-0.198,0.543,-0.027
COc1ccc(C(O)C2C=CC3C(=O)N(c4ccccc4)C(=O)C3N2Nc2ccc([N+](=O)[O-])cc2)cc1OCc1ccccc1 (stereo not given),1.4,1.86,1.15,0.465 (inactive),1.02,0.735,0.534,0.763,-0.0143,1.07,0.664,0.872,0.0921,0.804,0.584,1,0.504,2.27,0.979,1.27
COC(=O)c1ccc(C(O)C2C=CC3C(=O)N(C)C(=O)C3N2NC(=O)OC(C)(C)C)o1 (stereo not given),0.66,0.49,0.266,1.26 (inactive),0.558,0.483,0.557,0.622,-0.0526,0.399,0.703,-0.104,0.432,0.81,-0.493,0.112,-0.0904,0.672,2.02,0.977
O=c1oc(-c2ccccc2)nc2cc(Br)ccc12,0.486,-0.184,-0.493,-0.288 (inactive),0.312,0.838,0.448,0.582,0.508,-0.0295,0.55,-1.04,0.69,-0.0114,-0.427,-0.117,-0.221,-0.221,0.503,0.318
Cc1ccc(S[C@]2(C(=O)NC3CC3)CC(=O)N(Cc3ccccc3)[C@@H]2c2ccc(CO)cc2)cc1,0.325,0.224,0.892,-0.61 (inactive),-0.829,-0.414,-0.679,-0.217,0.539,0.194,-0.269,-0.921,-1.19,-0.274,0.176,-0.197,-0.237,0.314,1.39,0.848
COC(=O)[C@@]1(Cc2ccc(OC)cc2)[C@H]2c3cc(C(=O)N4CCCC4)n(CCc4c[nH]c5cc(F)ccc45)c3C[C@H]2CN1C(=O)c1ccccc1,1.31,0.185,1.19,-0.332 (inactive),0.875,1.09,0.0022,0.988,-0.0303,0.831,0.991,-1.89,0.259,2.73,1.07,0.168,0.265,2.06,2.94,1.42
CC(c1ccccc1)C(O)C1C=CC2C(=O)NC(=O)C2N1Nc1ccccn1 (stereo not given),0.459,0.0178,0.585,1.63 (inactive),0.831,0.767,0.532,1.01,0.481,1.41,1.35,0.355,0.313,-0.104,-0.487,-0.0478,-0.138,0.496,0.903,0.672
CCCC[C@@H]1C[C@H]1[C@@H](NC(=O)c1ccc(-c2ccccc2)cc1)c1ccc(-c2ccccc2)cc1,-0.508,0.126,0.0604,-2.88 (inactive),0.259,0.127,1.21,1.39,1.01,1.35,0.511,-0.787,0.848,0.212,-0.836,-0.0459,1.37,-0.435,0.285,0.364
CCCCC(O)C1C=CC2C(=O)N(C3CCCCC3)C(=O)C2N1Nc1ccc(OC)cc1 (stereo not given),0.637,0.298,0.948,-0.221 (inactive),0.517,1.28,-0.0301,1.12,-0.517,0.943,1.4,-0.385,0.0786,1.05,0.304,-0.0405,0.13,0.712,0.624,0.914
COc1ccc([Si](C)(C)[C@@H]2[C@@H](CCn3cc([C@H](O)c4ccccc4)nn3)O[C@]3(C(=O)N(Cc4ccc(N5C(=O)c6cccc7cccc5c67)cc4)c4ccccc43)[C@H]2C)cc1,0.286,-0.187,-0.0017,-1.5 (inactive),-0.456,-0.513,-0.471,-0.586,-0.795,-0.409,0.314,-2.88,-0.556,0.273,0.702,-0.154,-0.0904,-0.131,-0.0215,0.152
CCCCC=C[C@@H](NC(=O)c1ccco1)c1ccccc1,0.276,0.373,0.557,0.808 (inactive),0.689,-0.877,0.12,0.296,0.0504,0.809,-0.244,-0.502,0.0518,1.31,0.137,0.0151,0.356,0.531,-0.153,1.18
COC(=O)[C@@]1(Cc2ccccc2)[C@H]2c3cc(C(=O)N(C)C)n(Cc4c(-c5ccccc5)noc4C)c3C[C@H]2CN1C(=O)c1ccccc1,0.609,0.898,1.18,0.762 (inactive),0.377,0.638,0.144,0.0261,-0.0672,1.22,1.15,-0.535,-0.51,1.16,0.954,0.204,0.545,1.85,1.68,1.56
